The subject of the assay is ERBB4. The note with it: concentration: 1 μM, replicates: in singlicate; n = 1.
Regarding `Cc1ccc(C(=O)Nc2ccc(Nc3ccnc4cc(-c5nccs5)ccc34)cc2O)cc1.Cl` [GW494702], the “%Inh” value is given as 10%. With `CC(C)c1nc(-c2cccc(NS(=O)(=O)c3c(F)cccc3F)c2F)c(-c2ccnc(Nc3ccc(N4CCOCC4)nc3)n2)s1` [GSK2008607] the figure was 97.7%; with `Cl.c1ccc(-c2ccc3c(Nc4ccc5[nH]ccc5c4)ccnc3c2)nc1` [GW440138], 44%.

As to `Nc1ncc(-c2cccnc2)c2scc(-c3ccc4c(c3)CCN4C(=O)Cc3ccccc3)c12` [GSK683281], the “%Inh” value turned out to be 2%. Under `COc1cc(Nc2nccc(-c3c(-c4cccc(NC(=O)c5c(F)cccc5F)c4)nn4ccccc34)n2)cc(OC)c1OC` [GSK323521] stands 12%; under `CCc1ccc(-c2ccc3c(c2)-c2c(cnn2C)S(=O)(=O)N3C)cc1`, 4%. On to `COC(=O)Nc1nc2cc(Oc3ccc(NC(=O)Nc4cc(C(F)(F)F)ccc4F)cn3)ccc2[nH]1.Cl.Cl` [GW681170], for which the “%Inh” value is on record as 2%. With `Cc1occc1-c1ncc(OC[C@@H](N)Cc2c[nH]c3ccccc23)cc1-c1ccc2[nH]nc(C)c2c1.O=C(O)C(F)(F)F` [GSK682037] the figure was 47%. Under `O=C(Nc1cccc(Oc2ccc3nc(NC(=O)C4CC4)cn3n2)c1)c1ccccc1C(F)(F)F` stands 20%; under `CSc1cccc2c(-c3ccncn3)c(-c3ccc(F)cc3)nn12` [GW514786], 0%. With `COc1cc(Nc2ncc3c(C)nc(-c4cc5ccccc5[nH]4)n3n2)cc(OC)c1OC` [GW869516], the “%Inh” value is given as 34%. For the compound `O=C(Nc1cccc(-c2nn3ccccc3c2-c2ccnc(Nc3cccc(C(F)(F)F)c3)n2)c1)c1c(F)cccc1F` [GSK292658], the “%Inh” value is 90%.

Consider `CNC(=O)c1ccccc1Nc1nc(Nc2ccc(N3CCOCC3)cc2)ncc1Cl.Cl` [GSK1576028], for which the “%Inh” value was determined as 93.4%. With `Cl.c1ccc(-c2ccc3c(Nc4ccc5[nH]ncc5c4)ccnc3c2)nc1` [GW440137] the figure was 31%; with `Cl.Cl.NCC(NC(=O)c1cc(-c2ccccc2)c(-c2ccnc3[nH]ccc23)s1)c1ccccc1` (stereo not shown) [GSK1321561], 49%; with `COc1cc2c(cc1OCCN1CCNCC1)ncc1c3ccc(C#N)cc3[nH]c21`, 28%. As for `CCn1c(-c2nonc2N)nc2c(C#CC(C)(C)O)ncc(OCCCCN)c21.O=C(O)C(F)(F)F.O=C(O)C(F)(F)F` [GSK507274], the “%Inh” value was 41%. Consider `COc1cc(Nc2nccc(-c3c(-c4cccc(NC(=O)c5c(F)cccc5F)c4)nn4ncccc34)n2)cc(OC)c1OC` [GSK327238], for which the “%Inh” value was found to be 99.4%.

Take `COc1cc(Nc2nccc(N3CCC(NC(=O)Nc4cccc(C(C)=O)c4)C3)n2)cc(OC)c1OC` (stereo not shown) [GSK1379753]: the “%Inh” value is recorded as 19%. With `CN(C)S(=O)(=O)c1cc(-c2ccc3nccc(-c4cccc(S(N)(=O)=O)c4)c3c2)cnc1N` [GSK1669921] the figure was 0%; with `COCCOCCOc1cc2ncc3c4ccc(C#N)cc4[nH]c3c2cc1OC`, 0%. Consider `Nc1n[nH]c2cnc(-c3ccccc3)cc12` [SB-642124], for which the “%Inh” value is given as 24%. With `CN1CCN(CCCNc2nccc(-c3c(-c4ccc(F)cc4)nn4cc(C(F)(F)F)ccc34)n2)CC1` [GW621581] the figure was 0%; with `Nc1ncnc2c1nc(-c1ccccc1)n2-c1ccccc1` [SKF-97293], 0%.

In the case of `Cl.NC(=O)c1cccc(Nc2nccc(Nc3ccc(Oc4c(Cl)cccc4Cl)c(Cl)c3)n2)c1` [GW659009], the “%Inh” value is reported as 93.9%. With `Cc1ccc(F)c(C(=O)Nc2cccc(-c3nn4ccccc4c3-c3ccnc(Nc4cccc(F)c4)n3)c2)c1F` [GSK361061] the figure was 96.4%; with `COc1cccc(-c2ccc3c(NC(=O)C4CC4)n[nH]c3n2)c1` [SB-710903], 36%. For `CC(=O)N1CCN(c2ccc(Nc3nccc(-c4sc(C(C)C)nc4-c4cccc(NS(=O)(=O)c5cccc(Cl)c5)c4)n3)cn2)CC1` [GSK1660437], the “%Inh” value stood at 40%. With `C[C@@H]1CC[C@@H](C(=O)Nc2ccccc2)CN1c1cc(-c2ccc3c(N)n[nH]c3c2)nc(N)n1` [GSK2286062] the figure was 0%; with `Clc1ccc(-c2nn3ncccc3c2-c2ccnc(Nc3ccc4c(c3)OCCO4)n2)cc1` [GW829116], 84%. Under `Cc1ccc(C(=O)N2CC[C@@H](O)C2)cc1-n1c(C)cc(OCc2ccc(F)cc2F)c(Br)c1=O` stands 35%.

For the origin of these results see publication PMC5540273 (PLoS ONE, 2017).
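Note: KINOMEscan kinase panel screen.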
